Screening results from PubChem.
LMP1 NFkB inh: reduces LMP1-driven NF-kappaB luciferase signal. LMP1-induced NF-kappaB luciferase reporter cells, luminescence. AID 504558. inhibition, % at 12.5 µM. hit rate 0.69% among 350,000; in the data active = inhibition above about 41%;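 note: 0% = neutral control wells and 100% = reference inhibitor control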
Peg3 promoter: Peg3 promoter activity inhibition; HeLa PEG-Prom luciferase reporter, luminescence, overnight; hit rate 1.7% among 360,000; inhibition, % at 20 µM; AID 588405;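 active = inhibition of at least 50% at 20 µM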
Shn3 3UTR inh: inhibitors of Schnurri-3 3'UTR reporter in osteoblasts; Clone20 osteoblast Shn3 3'UTR firefly luciferase, 24 h; inhibition, % at 12.5 µM; hit rate 0.52% among 360,000;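 active = mean inhibition of at least 75% with every replicate also reaching 75%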;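 note: 0% = median of neutral control wells and 100% = pilot-screen positive control compound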
TROY signal inh: blocks TROY-dependent signaling in reporter cells; Q293 LMP1-TROYcd NF-kB luciferase reporter, 4 h; inhibition, % at 10 µM; hit rate 0.98% among 360,000;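 active = compounds whose plate-normalised and pattern-corrected inhibition of the luciferase reporter signal at the single screening dose is 50% or more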
TWEAK-Fn14 inh: blocks TWEAK-Fn14 interaction in a reporter cell assay; hit rate 2% among 360,000; AID 1159606; TWEAK-stimulated Fn14 reporter cells, luciferase luminescence, 8 h; inhibition, % at 10 µM; in the data active = inhibition above about 50%
TRPM1 prom inh: inhibitors of MITF-driven TRPM1 promoter in melanoma cells; SK-MEL-5 TRPM1 promoter luciferase, 24 h; inhibition, % at 12.5 µM; hit rate 0.83% among 330,000;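 active = mean inhibition across replicates of 60% or more, whatever share of single replicates reaches that level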
* = called active by the depositor; . = not tested or not shown. Rows were chosen to be rich in hits. Some 4.1% of all compounds tested hit in one or more screens of this group.

SMILES	LMP1 NFkB inh	Peg3 promoter	Shn3 3UTR inh	TROY signal inh	TWEAK-Fn14 inh	TRPM1 prom inh
O=C1c2ccccc2-c2nccnc21	-7	-7	-7	6	7	15
Cc1nnnn1/C(=C\c1ccccc1)C(=O)OCC(=O)NC(C)(C)C	4	-22	-15	21	50*	4
O=C(Nc1cccc(O)c1)c1cccc(C(=O)Nc2cccc(O)c2)c1	5	4	-14	-1	19	7
COc1c(Cl)cc(Cl)cc1/C=C/C(=O)c1ccc(NC(=O)c2cccs2)cc1	-47	100*	69	3	79*	68*
Cc1[nH]c(-c2ccc3c(c2)OCO3)nc1C(=O)O	-3	12	3	-8	-14	.
CCOC(=O)c1c[nH]c(=O)c(Br)c1O	61*	7	-12	16	11	1
C=C(CN(C)C)C(=O)c1ccc(C)cc1C	-8	99*	97*	-20	46	109*
CC(Nc1nc(N2CCCCC2)nc2ccccc12)c1ccccc1 (stereo unspecified)	-3	68*	44	4	-42	6
Cc1ccc(N2C(=O)CC(Sc3ccccc3C(=O)O)C2=O)cc1C (stereo unspecified)	-6	0	-16	3	10	8
Cc1[nH]n(-c2ccc(Cl)cc2)c(=O)c1C=NC12CN3CN(CN(C3)C1)C2	2	5	-37	-7	-12	3
Cc1ccc2nc(-c3sc4nc(C)cc(C)c4c3N)[nH]c2c1	-13	-186	7	70*	78*	-2
COCCN(Cc1ccccc1)C(=O)c1ccc(C(=O)c2ccccc2)cc1	3	18	-5	6	-1	12
CCCN(CCC)Cc1cc(=O)oc2ccc3ccccc3c12	.	31	19	10	19	.
Cc1c(CCOC(=O)C23CC4CC(CC(C4)C2)C3)sc[n+]1CC#N	-3	51*	77	10	26	20
O=C(Nc1ccccc1N1CCOCC1)c1cc(-c2ccco2)nc2ccccc12	9	60*	18	-27	25	7
CCc1ccc(NC(=S)N2CCC(NC(=O)c3ccccc3OC)CC2)cc1	-3	5	34	-9	-9	8
COc1ccc(-n2c(C)c(C(C)=O)c3cc(O)ccc32)cc1	57*	7	6	49	59*	1
COc1cc(OC)c(NC(=O)c2cc3ccccc3cc2O)cc1Cl	-36	-54	3	57*	94*	3
COc1ccc(S(=O)(=O)N/N=C(/C)c2ccncc2)c(OC)c1	8	11	-6	17	-8	-10
O=C(Nc1ccc(N2CCN(C(=O)c3ccccc3)CC2)cc1)c1ccc2c(c1)OCO2	5	-32	22	1	0	-9
O=C(NNc1nc2ccccc2s1)c1ccc(F)cc1	2	-35	-58	76*	19	-9
CCC(=O)NC(c1cccs1)c1cc(Cl)c2ccccc2c1O (stereo unspecified)	-6	19	-23	6	10	13
COc1cccc2c1OCC(C(=O)Nc1nccs1)=C2	-38	-293	-79	-25	11	-112
N=C1S/C(=C\c2ccccc2F)C(=O)N1c1ccc(F)cc1	7	9	4	15	-17	-13
Cc1ccccc1CN1[C@@H](Cc2ccccc2)COCCS1(=O)=O	0	-1	9	-8	-6	-7
CC(O)(c1cccc(F)c1)c1nc(-c2cccc3cccnc23)cs1 (stereo unspecified)	.	12	-5	4	-2	.
O=c1[nH]c(=S)[nH]cc1Oc1ccc(Br)cc1Br	4	8	-8	-16	1	-6
O=c1c(C=NCCCO)c(-c2ccccc2)[nH]n1-c1nc2ccccc2s1	15	31	42	34	77*	55
COc1ccc(NC(=O)COC(=O)c2ccc(-n3cnnn3)cc2)c([N+](=O)[O-])c1	4	-2	-12	12	3	4
